Results reported in PMC7819943, “Rice protein-binding microarrays: a tool to detect cis-acting elements near promoter regions in rice”.
In all, about 68,000 sequences were measured (“fluorescence intensity (a.u.)”: median about 9,100, highest 2% from about 16,000 on). The list comes from a sample in which the highest values are over-represented; it also holds similar and randomly drawn sequences.

What follows are sequences tested against OsWRKY34 (Oryza sativa, UniProt Q0JBA9 1-250) (assay: protein-binding microarray (RPBM); PBS, 2% BSA, 51.3 ng/ul salmon testes DNA, 50 uM zinc acetate, 200 nM TF, 25 C, 1 h; high values mean tight binding). Details: protein: recombinant; tags: N-terminal polyhistidine and DsRed monomer fusion (pET32a); label: CyDye5-dUTP incorporated in the synthesized complementary strand; 3' TTTTT single-stranded linker to array surface; dsDNA, one strand shown.
Chain of OsWRKY34 (Q0JBA9 entry or part of it): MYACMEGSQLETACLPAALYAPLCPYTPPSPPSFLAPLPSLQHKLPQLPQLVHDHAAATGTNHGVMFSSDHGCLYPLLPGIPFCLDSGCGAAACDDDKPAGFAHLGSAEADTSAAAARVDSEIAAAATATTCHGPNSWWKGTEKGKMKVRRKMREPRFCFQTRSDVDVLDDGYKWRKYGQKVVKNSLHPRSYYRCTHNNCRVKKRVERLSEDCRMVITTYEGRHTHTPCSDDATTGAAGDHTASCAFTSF
Procedure, shortened: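 A custom Agilent array was converted to double-stranded form by primer extension with Cy5-dUTP and blocked with 2% BSA. Protein at 200 nM in PBS with 2% BSA, salmon testes DNA and 50 µM zinc acetate was applied for 1 h at 25 °C, followed by washing. The proteins were polyhistidine–DsRed N-terminal fusions of transcription factors, expressed in E. coli BL21-CodonPlus and Ni–NTA-purified. The binding signal is per-feature fluorescence intensity (arbitrary units) from an Axon 4000B scanner.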
“ATTTGTTGTTTCATTTGTATTGTTTTGTGTTGGTTTATGTCGGAGTCACCTAGTGCAG” was tested, and the binding signal was 8940 fluorescence intensity (a.u.). For “ATCATCCATATCCAGCTATACTATACTACTCGATCCCTTCCGGAGTCACCTAGTGCAG”, the binding signal was 10200 fluorescence intensity (a.u.). In the case of “CACCAGCATCCTCGCACGGTCGCGACCCCTCCCGCACCTCCGGAGTCACCTAGTGCAG”, the binding signal is reported as 8200 fluorescence intensity (a.u.). In the case of “TCCTCATCTTGTGCTCTCAAGTGTTTTAAGTGCTCTCTTTCGGAGTCACCTAGTGCAG”, the binding signal is reported as 10500 fluorescence intensity (a.u.). “GGCAATGCTTCACCGTCGCTTGCACCCCTTTCTCATGTGTCGGAGTCACCTAGTGCAG” was tested, and the binding signal was 9790 fluorescence intensity (a.u.). “TCAAACCTCGCGACTTCTTCTTCCACCTCTCGCTCCGGGCCGGAGTCACCTAGTGCAG” was tested, and the binding signal was 11800 fluorescence intensity (a.u.). With “TCATTGTTCTCACTTCCTCGTCTTGAGCACTTGAGTCTCTCGGAGTCACCTAGTGCAG” the binding signal was 8420 fluorescence intensity (a.u.). For “TGGTGACGATGGTGATGTTCTTGTTGTTGGTTTTTCCTTTCGGAGTCACCTAGTGCAG”, the binding signal was 9530 fluorescence intensity (a.u.). In the case of “GGAGCTAGTCCAACCTACCGCAGTCACACCACCCCGCTATCGGAGTCACCTAGTGCAG”, the binding signal is reported as 9270 fluorescence intensity (a.u.). “TTTTTAATAGATGACGCTGTTGACTTTTTCCCACATGTTTCGGAGTCACCTAGTGCAG” was tested, and the binding signal was 24200 fluorescence intensity (a.u.). For “CAGTTAGGGGTGGGCATTCGGTCAGACCGAAAAATTCGGTCGGAGTCACCTAGTGCAG”, the binding signal was 15500 fluorescence intensity (a.u.). In the case of “GTTGCTGTTTTTGATGGTCGTTGAGACAGATAGTTTGGTACGGAGTCACCTAGTGCAG”, the binding signal is reported as 8360 fluorescence intensity (a.u.). In the case of “GTGCGAGCTGCGCCCGTGTGATGTGGGCGGGTGGGTGTTCCGGAGTCACCTAGTGCAG”, the binding signal is reported as 16900 fluorescence intensity (a.u.). For “ATACTCTCATTTTTGTTTGCTCTATTCTTTGCTTTTAGAACGGAGTCACCTAGTGCAG”, the binding signal was 10200 fluorescence intensity (a.u.). With “TTGTTTATTTAAGGTGTGATTGTATTTGGATCATGTTTTGCGGAGTCACCTAGTGCAG” the binding signal was 8980 fluorescence intensity (a.u.). “CAGTGGAGGGTTGGATCGGTGTGTAGGGGCTTAAGTGCAACGGAGTCACCTAGTGCAG” was tested, and the binding signal was 9610 fluorescence intensity (a.u.). In the case of “TCCCATCACACACACCACCGCTCCGCTCCATGTCGCACCACGGAGTCACCTAGTGCAG”, the binding signal is reported as 8350 fluorescence intensity (a.u.). For “GGCTTGATTTCTTCTTTTTTCTAATTTTCATATGGCTATTCGGAGTCACCTAGTGCAG”, the binding signal was 9800 fluorescence intensity (a.u.). “CCGTTGACTTTTTAACTAATGTTTAACCATTCATTTTATTCGGAGTCACCTAGTGCAG” was tested, and the binding signal was 28900 fluorescence intensity (a.u.). For “GCCTTCTCCATCTCTCTGCTTCTTTTGTTTGTTTTTCTTTCGGAGTCACCTAGTGCAG”, the binding signal was 13000 fluorescence intensity (a.u.). In the case of “AGGGTTTTTTTTGTCACTTTCGTTGTCAGTTTCTTTTTTCCGGAGTCACCTAGTGCAG”, the binding signal is reported as 14100 fluorescence intensity (a.u.). For “GTATGACGCCGTTGACTTTTTGGCCAACGTTTGACCATTCCGGAGTCACCTAGTGCAG”, the binding signal was 41500 fluorescence intensity (a.u.). In the case of “ACGCGGCCGCCGAGCTGGACTCCTCATCCCCAGCTTCGCTCGGAGTCACCTAGTGCAG”, the binding signal is reported as 8600 fluorescence intensity (a.u.). With “ATGTATGACGCCGTTGACTTTTCGACCAACGTTTATTCGTCGGAGTCACCTAGTGCAG” the binding signal was 30200 fluorescence intensity (a.u.). With “GTGGATTTTTTTTTTCTTTTCTTTTTTCGTTGTTATTTGTCGGAGTCACCTAGTGCAG” the binding signal was 10600 fluorescence intensity (a.u.). For “CGGAGAGGGAGGGGAGCTAGGGTTTTTCGGGGCGGGGATGCGGAGTCACCTAGTGCAG”, the binding signal was 27600 fluorescence intensity (a.u.). In the case of “TGTTTGCACTTCATTCCATTCCATTCCACCTCCACTGCTTCGGAGTCACCTAGTGCAG”, the binding signal is reported as 8390 fluorescence intensity (a.u.). In the case of “TAGGGTTTGGATGGATAGGGTATATGAGGGTAATTTAGGCCGGAGTCACCTAGTGCAG”, the binding signal is reported as 8450 fluorescence intensity (a.u.). “TGTTTTTTTTCTTTCCGTATCTTTTTCTTTTTTTGGTTTTCGGAGTCACCTAGTGCAG” was tested, and the binding signal was 19700 fluorescence intensity (a.u.). With “AATATAGTTGCTGATGCGCTGTCCAGGATGCCTGTTATACCGGAGTCACCTAGTGCAG” the binding signal was 9400 fluorescence intensity (a.u.). “AGGAGATGCGGTAGTTTTTTTGGTACTGCGTGCGGTGGGGCGGAGTCACCTAGTGCAG” was tested, and the binding signal was 8400 fluorescence intensity (a.u.). With “ATATATATATATATATATATATATATATATATGCAGCATGCGGAGTCACCTAGTGCAG” the binding signal was 13100 fluorescence intensity (a.u.). With “ATCATCGTTCACCCGCATTTCATCTACTTCAATCTACATTCGGAGTCACCTAGTGCAG” the binding signal was 9810 fluorescence intensity (a.u.). With “TTGACTTTTTAGCACATGTTTGACCGTTCGTCTTATTCAACGGAGTCACCTAGTGCAG” the binding signal was 8480 fluorescence intensity (a.u.). “CGTTGTTTATCTTTTCTAATGCCATGTGTATATATGATTCCGGAGTCACCTAGTGCAG” was tested, and the binding signal was 10500 fluorescence intensity (a.u.). In the case of “GCCGTTTCTTCTTTCTTTTTTTTTTCCGTGTGTGTCGTTTCGGAGTCACCTAGTGCAG”, the binding signal is reported as 16600 fluorescence intensity (a.u.). In the case of “TTTCATCGTTTAGTGTCTTACTCCCTTTCCGATGGTCAACCGGAGTCACCTAGTGCAG”, the binding signal is reported as 9340 fluorescence intensity (a.u.). “TTCGTTGACCAAGTTTAATTCAAATTCAATTCAATTTTAACGGAGTCACCTAGTGCAG” was tested, and the binding signal was 9760 fluorescence intensity (a.u.). “CGAGTCTTTTGTGCGGGTGGTTGGGGCGTGGGCGGTGGCGCGGAGTCACCTAGTGCAG” was tested, and the binding signal was 23100 fluorescence intensity (a.u.). For “CGAAATGTTTGACGTCGTTGACTTTTTAGCACATGTTTAACGGAGTCACCTAGTGCAG”, the binding signal was 22800 fluorescence intensity (a.u.). For “CGTCGCCGCCGCCGGCGTCTTCTCCACCTCCTCCGCGCCGCGGAGTCACCTAGTGCAG”, the binding signal was 8030 fluorescence intensity (a.u.). “TCCAACTTGGGGAGGGAGGGCCGTTTCAGCTCGGGCTTTTCGGAGTCACCTAGTGCAG” was tested, and the binding signal was 17200 fluorescence intensity (a.u.).
